This note sets out measurements from ChEMBL document CHEMBL4513149, “CO-ADD screening of MMV (CH) - MMV compounds” (2021).

Entries with a potency or affinity are not part of this list.

For the first test, the system named is Staphylococcus aureus. The conditions noted are these: Concentration 20 uM; ASSAY_TEST Inhibition of Bacterial Growth; detection method Absorption (OD600); MEDIA CAMHB; plate type 384well; NBS; CORNING #3640; time 18 hr.
As usually defined, the Inhibition is the change of the read-out against control, counted positive when it falls. As to `Cc1cccc(Cn2ccc(NC(=O)c3ccc4c(c3)OCO4)n2)c1`, the Inhibition is given as 18.14%.
Still for that read-out and setting: the figure for `CNc1cc(C)nc(C2CN(C(=O)c3n[nH]c4ccccc34)CCO2)c1` (configuration not stated) is 17.74%; for `Cc1cc(C)n(-c2ccc(NC(=O)C3CCN(Cc4cnc(C)s4)CC3)cc2)n1` it is 16.08%.
Regarding `CCCn1nnc(NC(=O)COc2ccc(C3CCCCC3)cc2)n1`, the Inhibition stood at 2.73%.
For `O=C(NCCc1ccn(-c2ccccc2)n1)C1CCCCC1`, the Inhibition is 6.55%.
For `CC(C)(CN)c1nc(-c2ccc(Cl)c(O)c2)c(-c2ccnc(N)n2)[nH]1.O=C(O)C(F)(F)F.O=C(O)C(F)(F)F`, the Inhibition is listed as 18.2%.
Still for that read-out and setting: with `COC(=O)c1cccc2oc(-c3cccc(OC)c3NC(=O)c3cc(-c4ccccc4)on3)nc12` the figure was 11.44%; with `Cl.NCC(c1cccs1)S(=O)(=O)c1ccccc1` (configuration not stated), 11.05%.
Regarding `Cc1cc2nc(NC(=O)C(C)(C)C)nc(Cl)c2n1Cc1ccc(Cl)cc1`, the Inhibition was 7.77%.
Same read-out and setting: the figure for `Clc1ccc(Cl)c(CO[C@H]2CCCC[C@@H]2n2ccnc2)c1` is 22.53%; for `O=C(NC1CCCCC1)N1CCN(Cc2ccc3c(c2)OCO3)CC1` it is 15.03%.
As for `O=C(Nc1cccc(-c2ccc(NCCCN3CCCC3)nc2)c1)c1ccccc1`, the Inhibition turned out to be 10.81%.
Consider `O=C(C1CCN(c2nnc(-n3cccc3)s2)CC1)N1CCC(Cc2ccccc2)CC1`, for which the Inhibition is 17.77%.
The same measure, in the same setting: the figure for `CNc1snc(C)c1C(=O)NCCOc1ccc(OC)cc1` is 18.31%.
Turning to `COc1ccc(S(=O)(=O)Nc2ccc(CN3CCN(C(=O)c4cccc(C#N)c4)CC3)cc2)cc1`, the Inhibition is recorded as 1.42%.
As for `O=C(Nc1ccnc(-c2cccnc2)n1)c1cc(C(F)(F)F)cc(C(F)(F)F)c1`, the Inhibition turned out to be 15.63%.
As to `COc1ccc(C2CC(c3cccs3)=NN2C(=O)c2ccco2)cc1OC` (configuration not stated), the Inhibition worked out at 19.66%.
In the case of `CN1CCCN(C(c2ccccc2)c2ccc(Cl)cc2)CC1` (configuration not stated) [HOMOCHLORCYCLIZINE], the Inhibition was 14.31%.
As for `COc1ccc(C(=N)N)cc1-c1cn(-c2ccc(C(=N)N)cc2)nn1.Cl.Cl`, the Inhibition worked out at 4.09%.
Still for that read-out and setting: the figure for `O=C(NCc1ccoc1)N1CCN(Cc2ccc3c(c2)OCO3)CC1` is 17.61%.
On the same count and under the same terms, the figure for `CNC(=O)c1nn(C)c2c1C(C)(C)Cc1cnc(Nc3ccc(N4CCN(C)CC4)cc3)nc1-2` [MILCICLIB] is 15.75%; for `NC(=O)c1cc(Br)ccc1OCCOc1ccccc1` it is 12.29%; for `COC(=O)c1c(NC(=O)c2c(F)c(F)c(F)c(F)c2F)sc2c1CCCCC2` it is 13.36%.
As for `Cc1ccccc1CN1CCC(O)(c2ccc(Cl)c(C(F)(F)F)c2)CC1`, the Inhibition was 17.37%.
On the same count and under the same terms, with `O=C(NC1CCN(c2ccnc3ccccc23)C1)c1cccc(C(F)(F)F)c1` (configuration not stated) the figure was 10.7%; with `N#CCN(CCCCN1CCN(c2ccc(F)cc2)CC1)C(=O)OCc1ccccc1`, 23.36%; with `CCCc1ccc(S(=O)(=O)Nc2ccc(CN3CCN(CC4CC4)CC3)cc2)cc1`, 18.92%.
As for `COc1cccc(-c2cc3c(Nc4cccnc4)nccc3[nH]2)c1`, the Inhibition is on record as 13.42%.
Consider `COc1ccc(N(CCc2cccc(C)n2)C(C)=O)cc1`, for which the Inhibition was 18.62%.
As to `CCOC(=O)c1cc(-c2csc(Nc3c(C)cc(C)cc3C)n2)on1`, the Inhibition is 5.55%.
On the same count and under the same terms, with `Nc1cccnc1Nc1ccc(Cl)cc1` the figure was 2.93%; with `Cc1nc(-c2cccc(NCc3ccccc3)c2)[nH]c1C`, 19.75%.
For `COc1ccc(-c2nnc3ccc(-c4cccc(C(C)C)c4)cn23)cc1OC`, the Inhibition came out at 5.54%.
For `O=C(c1cc2ccccc2o1)N1CCN(Cc2ccc3c(c2)OCO3)CC1`, the Inhibition is given as 8.69%.
The same measure, in the same setting: with `CC(Oc1ccccc1)C(=O)Nc1nc(-c2ccccn2)cs1` (configuration not stated) the figure was 40.18%; with `COc1cccc(NC(=O)c2c(NC(=O)c3cccnc3)sc3c2CCC3)c1`, 17.01%.

Another test deals with Escherichia coli. The settings on record: Concentration 20 uM; ASSAY_TEST Inhibition of Bacterial Growth; detection method Absorption (OD600); MEDIA CAMHB; plate type 384well; NBS; CORNING #3640; time 18 hr.
On to `Cc1cccc(Cn2ccc(NC(=O)c3ccc4c(c3)OCO4)n2)c1`, for which the Inhibition was found to be 6.79%.
The same measure, in the same setting: the figure for `CNc1cc(C)nc(C2CN(C(=O)c3n[nH]c4ccccc34)CCO2)c1` (configuration not stated) is 10.11%; for `Cc1cc(C)n(-c2ccc(NC(=O)C3CCN(Cc4cnc(C)s4)CC3)cc2)n1` it is 3.68%.
On to `CCCn1nnc(NC(=O)COc2ccc(C3CCCCC3)cc2)n1`, for which the Inhibition was -2.31%.
`O=C(NCCc1ccn(-c2ccccc2)n1)C1CCCCC1`: the Inhibition is given as 2.39%.
`CC(C)(CN)c1nc(-c2ccc(Cl)c(O)c2)c(-c2ccnc(N)n2)[nH]1.O=C(O)C(F)(F)F.O=C(O)C(F)(F)F`: the Inhibition amounted to 12.46%.
Same read-out and setting: the figure for `COC(=O)c1cccc2oc(-c3cccc(OC)c3NC(=O)c3cc(-c4ccccc4)on3)nc12` is 4.98%; for `Cl.NCC(c1cccs1)S(=O)(=O)c1ccccc1` (configuration not stated) it is -0.69%.
The same measure, in the same setting: the figure for `Cc1cc2nc(NC(=O)C(C)(C)C)nc(Cl)c2n1Cc1ccc(Cl)cc1` is 0.73%; for `Clc1ccc(Cl)c(CO[C@H]2CCCC[C@@H]2n2ccnc2)c1` it is 7.4%.
Turning to `O=C(NC1CCCCC1)N1CCN(Cc2ccc3c(c2)OCO3)CC1`, the Inhibition is listed as 4.44%.
Turning to `O=C(Nc1cccc(-c2ccc(NCCCN3CCCC3)nc2)c1)c1ccccc1`, the Inhibition is on record as 7.66%.
On the same count and under the same terms, with `O=C(C1CCN(c2nnc(-n3cccc3)s2)CC1)N1CCC(Cc2ccccc2)CC1` the figure was 6.98%; with `CNc1snc(C)c1C(=O)NCCOc1ccc(OC)cc1`, 5.8%.
Same read-out and setting: the figure for `COc1ccc(S(=O)(=O)Nc2ccc(CN3CCN(C(=O)c4cccc(C#N)c4)CC3)cc2)cc1` is -0.19%; for `O=C(Nc1ccnc(-c2cccnc2)n1)c1cc(C(F)(F)F)cc(C(F)(F)F)c1` it is 6.19%; for `COc1ccc(C2CC(c3cccs3)=NN2C(=O)c2ccco2)cc1OC` (configuration not stated) it is 11.75%.
The same measure, in the same setting: the figure for `CN1CCCN(C(c2ccccc2)c2ccc(Cl)cc2)CC1` (configuration not stated) [HOMOCHLORCYCLIZINE] is 4.77%; for `COc1ccc(C(=N)N)cc1-c1cn(-c2ccc(C(=N)N)cc2)nn1.Cl.Cl` it is 2.37%.
On to `O=C(NCc1ccoc1)N1CCN(Cc2ccc3c(c2)OCO3)CC1`, for which the Inhibition is 3.25%.
The same measure, in the same setting: with `CNC(=O)c1nn(C)c2c1C(C)(C)Cc1cnc(Nc3ccc(N4CCN(C)CC4)cc3)nc1-2` [MILCICLIB] the figure was 10.4%; with `NC(=O)c1cc(Br)ccc1OCCOc1ccccc1`, -2.13%.
Same read-out and setting: with `COC(=O)c1c(NC(=O)c2c(F)c(F)c(F)c(F)c2F)sc2c1CCCCC2` the figure was 6.57%.
Turning to `Cc1ccccc1CN1CCC(O)(c2ccc(Cl)c(C(F)(F)F)c2)CC1`, the Inhibition stood at 4.77%.
Consider `O=C(NC1CCN(c2ccnc3ccccc23)C1)c1cccc(C(F)(F)F)c1` (configuration not stated), for which the Inhibition came out at 9.38%.
On the same count and under the same terms, with `N#CCN(CCCCN1CCN(c2ccc(F)cc2)CC1)C(=O)OCc1ccccc1` the figure was 7.95%; with `CCCc1ccc(S(=O)(=O)Nc2ccc(CN3CCN(CC4CC4)CC3)cc2)cc1`, 6.87%.
The same measure, in the same setting: the figure for `COc1cccc(-c2cc3c(Nc4cccnc4)nccc3[nH]2)c1` is -3.86%.
`COc1ccc(N(CCc2cccc(C)n2)C(C)=O)cc1`: the Inhibition came to 6.06%.
Consider `CCOC(=O)c1cc(-c2csc(Nc3c(C)cc(C)cc3C)n2)on1`, for which the Inhibition came out at 5.47%.
On the same count and under the same terms, the figure for `Nc1cccnc1Nc1ccc(Cl)cc1` is -1.63%; for `Cc1nc(-c2cccc(NCc3ccccc3)c2)[nH]c1C` it is 6.38%.
Turning to `COc1ccc(-c2nnc3ccc(-c4cccc(C(C)C)c4)cn23)cc1OC`, the Inhibition turned out to be 12.18%.
Same read-out and setting: the figure for `O=C(c1cc2ccccc2o1)N1CCN(Cc2ccc3c(c2)OCO3)CC1` is 11.22%; for `CC(Oc1ccccc1)C(=O)Nc1nc(-c2ccccn2)cs1` (configuration not stated) it is -10.82%.
Turning to `COc1cccc(NC(=O)c2c(NC(=O)c3cccnc3)sc3c2CCC3)c1`, the Inhibition is listed as 4.69%.
